Measurements as given in PubChem BioAssay (NCI).
Compounds without any hit were thinned out: in the full panel of roughly 83,000, 20% have a hit.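 Assay: single dose, 48 h. Readout: percent growth (0 = no net growth; negative = cell death). Active: <10.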 Active and inactive are the calls of the source.

Experiments:
Assay in all cases: NCI-60 one-dose screen, 48 h (100 = growth as untreated, 0 = no growth, -100 = all killed)
Settings in all cases: 10 µM
[1] = test system: DU-145 prostate
[2] = test system: MALME-3M melanoma
[3] = test system: MDA-MB-231 breast
[4] = test system: RXF 393 renal
[5] = test system: SF-268 CNS
[6] = test system: SF-295 CNS
[7] = test system: SF-539 CNS
[8] = test system: UACC-257 melanoma
[9] = test system: M14 melanoma
[10] = test system: HCT-15 colon
[11] = test system: HT29 colon
[12] = test system: SNB-75 CNS
[13] = test system: SNB-19 CNS
[14] = test system: U251 CNS
[15] = test system: PC-3 prostate
[16] = test system: SK-MEL-5 melanoma
[17] = test system: LOX IMVI melanoma
[18] = test system: SK-MEL-28 melanoma
[19] = test system: SK-MEL-2 melanoma
[20] = test system: K-562 leukemia

Measured: growth

CN(C)CCC(=O)c1c[nH]c2ccccc12
inactive: [1] 111% | [2] 105% | [3] 115% | [4] 126% | [5] 115% | [6] 99.7% | [7] 103% | [8] 115% | [9] 101% | [10] 110% | [11] 101% | [12] 99.8% | [13] 112% | [14] 106% | [15] 84.3% | [16] 113% | [17] 103% | [18] 115% | [19] 105%

S=c1[nH]nc(Cc2ccccc2)c(=S)[nH]1
inactive: [1] 100% | [20] 94.6% | [2] 98.3% | [3] 113% | [4] 103% | [5] 90.3% | [6] 99.8% | [7] 102% | [8] 102% | [9] 101% | [10] 102% | [11] 97.4% | [12] 92.8% | [13] 109% | [14] 100% | [15] 89.1% | [16] 110% | [17] 94.4% | [18] 114% | [19] 104%

O=C(/C(=C/c1ccccc1)CBr)c1ccccc1
inactive: [1] 87.6% | [2] 77.5% | [3] 58.3% | [4] 71.7% | [5] 84.4% | [6] 95.1% | [7] 82.7% | [8] 73.9% | [9] 65.8% | [10] 47% | [11] 83.7% | [12] 48.6% | [13] 90.9% | [14] 78.6% | [15] 74.8% | [16] 87.7% | [17] 44.3% | [18] 94.4% | [19] 93.4%
active: [20] 9.75%

BrC/C=C/C[P+](c1ccccc1)(c1ccccc1)c1ccccc1
inactive: [1] 39.7% | [20] 17.5% | [2] 60.6% | [3] 77.4% | [4] 81.8% | [5] 58.7% | [6] 38.2% | [7] 10% | [8] 47.9% | [9] 49.9% | [10] 37.3% | [11] 60% | [13] 46.6% | [14] 18.2% | [15] 22.4% | [16] 53.9% | [18] 53.2% | [19] 78.7%
active: [17] 2.3%
